Most compounds without a hit are left out; they make up all but 2.5% or so of the library.
ASK1 inh: inhibitors of human ASK1 kinase. hit rate 0.99% among 22,000. AID 1159602. inhibition, % at 7.44 µM. AlphaScreen MKK6 phosphorylation by ASK1, luminescence; in the data active means inhibition above about 35%;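 further: 0% = median of compound wells and 100% = no enzyme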
ULK1 inh: blocks human autophagy kinase ULK1; O75385; AlphaScreen Atg13 phosphorylation by ULK1, luminescence; inhibition, % at 5.96 µM; hit rate 1.9% among 30,000; in the data active means inhibition above about 43%;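 further: 0% = median of compound wells and 100% = no enzyme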
The depositor's hits bear a star; . = no result given; ! = repeats disagree.

SMILES	ASK1 inh	ULK1 inh
Cc1cnc(-c2c(C)nn(C)c2C)nc1Nc1ccc(N2CCOCC2)cc1	-13	-2
CNC(=O)c1ccccc1Nc1cc(Nc2ccc3[nH]cc(C(=O)C(=O)N(C)C)c3c2)ncc1C(F)(F)F	-14	75*
Cc1nc(C)n(-c2ccc(Nc3cc(-c4cnn(C)c4)ccn3)cc2)n1	-12	7
CC(C)n1cnc2c(NCCOc3ccccc3)nc(Nc3ccc(-n4ccnc4)cc3)nc21	27	-2
N[C@H]1CCC[C@H](C(=O)Nc2cccc3c(=O)[nH]cnc23)C1	9	53*
c1cc(-n2cnc3c(Nc4ccc5c(c4)OCO5)nc(NCc4ccc5c(c4)OCO5)nc32)cs1	17	0
CC(C)C[C@H](O)C(=O)N1CCC(Nc2ccc3[nH]ncc3c2)CC1	-38	53*
CNC(=O)c1ccccc1Nc1cc(NC(=O)Cc2ccccc2OC)ncc1C(F)(F)F	14	51*
CC(C)n1cnc2c(Nc3ccc(N4CCOCC4)cc3)nc(NCc3ccc4c(c3)OCO4)nc21	35	7
FC(F)(F)c1cnc(Nc2ccc(N3CCOCC3)cc2)cc1Nc1cc(C2CC2)[nH]n1	25	80*
c1cc(Nc2ccc(N3CCOCC3)cc2)cc(Nc2ccc(N3CCOCC3)cc2)n1	29	6
CC(C)N(CCNc1nc(Nc2ccc3ncccc3c2)nc2nc[nH]c12)C(C)C	7	17
O=C(NCCS(=O)(=O)N1CCN(c2cccc(Cl)c2)CC1)c1ccccc1F	.	-4
CNS(=O)(=O)c1ccccc1Nc1cc(Nc2ccc(N3CCCC3=O)cc2)ncc1C(F)(F)F	-6	50*
Cn1cc(-c2cc(Nc3ccc(N4CCOCC4)cc3)ncc2Cl)cn1	-1	61*
Cn1nc(C2CC2)cc1Nc1cc(Nc2ccc(N3CCOCC3)cc2)ncc1C(F)(F)F	10	46*
CC(C)n1cnc2c(Nc3ccc(N4CCOCC4)cc3)nc(Nc3ccncn3)nc21	14	52*
CC(C)n1c(-c2ccccc2)nc2c(Nc3ccccc3)ncnc21	17	5
COc1cc2nc(Nc3ccncn3)nc(Nc3ccc(N4CCOCC4)cc3)c2cc1OC	22	-26
c1ccc(-n2cnc3c(NCc4cccnc4)nc(NCc4ccc5c(c4)OCO5)nc32)cc1	7	7
O=C1c2ccccc2-c2n[nH]c3cccc1c23	-43	76*
COc1cc(Nc2nc(NCCc3ccc(O)cc3)c3[nH]cnc3n2)cc(OC)c1OC	-18	75*
O=C1CCCN1CCCNc1nc(NCCCN2CCCC2=O)c2[nH]cnc2n1	0	-2
c1nc2nc(N3CCN(Cc4ccc5c(c4)OCO5)CC3)nc(Nc3ccc(N4CCOCC4)cc3)c2[nH]1	22	26
c1nc(NCCN2CCOCC2)c2[nH]c(N3CCN(Cc4ccc5c(c4)OCO5)CC3)nc2n1	5	2
SMILES	ASK1 inh	ULK1 inh
COc1cc2nc(Nc3ccccn3)nc(Nc3ccc(N4CCOCC4)cc3)c2cc1OC	9	-9
CN(C)c1cccc(Nc2nc(NC3CC3)c3[nH]cnc3n2)c1	34	43*
CC(C)N(CCNc1nc(Nc2cccc(N(C)C)c2)nc2c1ncn2C1CCCCC1)C(C)C	28	3
CC(C)n1cnc2c(Nc3ccc(N4CCOCC4)cc3)nc(Nc3ccc(N4CCOCC4)cc3)nc21	21	32
CNC(=O)c1ncccc1Nc1cc(Nc2ccc(C(=O)N(C)C)cn2)ncc1C(F)(F)F	7	56*
c1ccc(Nc2nc(N3CCN(c4ccccn4)CC3)nc3c2ncn3C2CCCCC2)cc1	18	-3
CN(C)c1cccc(Nc2nc(Nc3ccccc3)c3[nH]cnc3n2)c1	30	15
Cc1cnc(NCc2ccc3c(c2)OCO3)nc1NCc1ccccc1	1	-17
CNC(=O)c1ccccc1Nc1cc(Nc2ccc(N3CCS(=O)CC3)cc2OC)ncc1C#N	22	90*
CC(=O)Nc1ccc(NC(=O)Cc2cn(-c3ccc(NCCCN4CCCC4=O)nn3)c3ccccc23)cc1	5	44*
O=C(NCc1ccccc1)c1cc(NCc2cccnc2)nc2ccccc12	-10	2
Oc1cccc2c1CC=CC2	.	10
N#C/C(=C\c1cccc(Br)c1)C(=O)Nc1cc([N+](=O)[O-])ccc1F	.	39
N#C/C(=C\c1cccc([N+](=O)[O-])c1)C(=O)Nc1ccc([N+](=O)[O-])cc1Br	.	45*
N#Cc1ccccc1Nc1cc(NC(=O)Cc2ccc(F)cc2)ncc1C(F)(F)F	14	-3
CC(=O)Nc1ccc(Nc2nc(Nc3ccncc3)nc3c2ncn3C(C)C)cc1	7	66*
c1ccc(Nc2nc(NCCOc3ccccc3)c3[nH]cnc3n2)cc1	7	28
FC(F)(F)c1ccc(Cn2cnc3c(Nc4ccccc4)nc(NC4CCN(Cc5ccccc5)CC4)nc32)cc1	3	-4
N[C@H]1CC[C@@H](C(=O)Nc2ccc3cnccc3c2)C1	-8	39
COc1cc(Nc2ncc(C)c(NCCCN3CCCC3=O)n2)cc(OC)c1OC	4	76*
